We go through seven compounds from PubChem BioAssay (NCI).

Structures are written as SMILES. This is part of a sample that, as a whole, favours compounds with a hit. Of some 83,000 tested, about 20% had one in any assay.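 48-hour exposure, single concentration, 96-well plates; percent growth endpoint where 0 means no net growth. Active: below 10.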 A number with no mark means an inactive call. Activity calls are given as the source filed them.

Holding throughout (assay): NCI-60 one-dose screen, 48 h (100 = growth as untreated, 0 = no growth, -100 = all killed)
What all share (details): 10 µM unless noted

Assay [1] relates to NCI-H23 lung.
The subject of assay [2] is NCI-H226 lung.
Assay [3] concerns NCI-H322M lung.
The subject of assay [4] is HOP-62 NSCLC.
Assay [5] deals with NCI-H460 lung.
The subject of assay [6] is HOP-92 NSCLC.
Assay [7] deals with NCI-H522 lung.
The subject of assay [8] is A549/ATCC NSCLC.
In assay [9] the test system is 786-0 renal.
Assay [10] concerns COLO 205 colon.
Assay [11] concerns DU-145 prostate.
Assay [12] relates to K-562 leukemia.
Assay [13] concerns MALME-3M melanoma.
For assay [14], the system named is MDA-MB-231 breast.
The test system of assay [15] is RXF 393 renal.
Assay [16] concerns SF-268 CNS.
Assay [17] concerns SF-295 CNS.
For assay [18], the system named is SF-539 CNS.
In assay [19] the test system is UACC-257 melanoma.
The subject of assay [20] is M14 melanoma.

As for `O=C(CN1C(=O)S/C(=C\c2ccccc2)C1=O)Nc1ncc(Cc2ccccc2Cl)s1`, the growth in assay [1] is 102%; in assay [2], 95.7%; in assay [3], 95.9%; in assay [4] it was 103%; in assay [5] it was 110%; in [6] it was 108%. Besides, the growth in [7] was 81%; in [8], 98.6%; in assay [9], 107%; in [10] it was 113%; in assay [11] it was 87%; in assay [12], 97.3%. Further, the growth is 104% in assay [13]; 101% in [14]; 125% in [15]; 87.9% in assay [16]; 100% in assay [17]; 94.8% in [18]. Besides, the growth in assay [19] was 96.9%; in assay [20] it was 102%.
In the case of `C=CC[Se]C(=O)Cc1c(C)n(C(=O)c2ccc(Cl)cc2)c2ccc(OC)cc12`, the growth in [1] was -18.2% (active); in assay [2], -20.5% (active); in assay [3], -29.5% (active); in assay [4], -16.6% (active); in assay [5] it was -6.72% (active); in assay [6], -21.6% (active). The growth was 8.54% (active) in assay [7]; -5.21% (active) in assay [8]; -50.5% (active) in assay [9]; -32.1% (active) in [10]; -35.6% (active) in assay [11]; 25.9% in assay [12]. In addition, the growth is -23.4% (active) in assay [13]; -56% (active) in assay [14]; -57.5% (active) in assay [15]; 15.3% in [16]; -28.8% (active) in [17]; -89.5% (active) in assay [18]. Also, the growth is -34.8% (active) in assay [19] and -35.4% (active) in assay [20].
As to `COC(=O)c1nc(-c2ccc(C)cc2)oc1S(=O)(=O)c1cccc(OC)c1`, the growth in assay [1] was 92.6%; in assay [2], 87%; in assay [3], 93.3%; in [4] it was 96.2%; in assay [5] it was 104%; in [6] it was 79.6%. Besides, the growth in assay [7] was 33.8%; in [8], 97.5%; in assay [9] it was 85.2%; in assay [10], -8.96% (active); in assay [11], 104%; in assay [12], 11.6%. For the same compound, the growth was -12.3% (active) in assay [13]; 94.1% in [14]; 77% in [15]; 92.8% in assay [16]; 104% in [17]; 101% in assay [18]. The growth in assay [19] is 97.5%; in [20] it was 90.4%.
In the case of `CC(C)c1ccc(-n2c(=S)[nH]c3sc4cc(O)ccc4c3c2=O)cc1`, the growth in assay [1] was 98.6%; in assay [2] it was 92.5%; in assay [3], 90.4%; in assay [4] it was 102%; in assay [5] it was 101%; in assay [6], 80.2%. Moreover, the growth is 99.9% in [7]; 106% in [8]; 103% in assay [9]; 102% in assay [10]; 104% in assay [11]; 107% in assay [12]. Further, the growth is 87.1% in [13]; 95.4% in assay [14]; 91.2% in [15]; 99.4% in assay [16]; 103% in assay [17]; 93.6% in assay [18]. In addition, the results for the growth in [19] and in assay [20] were 111% and 94.6%, respectively.
Take `Cc1ccc(-c2nc([P+](c3ccccc3)(c3ccccc3)c3ccccc3)c(S(=O)(=O)c3ccc(C)cc3)o2)cc1`: the growth in [1] is 15%; in assay [2], 46.9%; in [3] it was 57.2%; in assay [4] it was 17.7%; in assay [5] it was 4.75% (active); in assay [6] it was -7.71% (active). For the same compound, the growth is 4.04% (active) in assay [7]; 27.5% in assay [8]; -18.7% (active) in assay [9]; -38.1% (active) in assay [10]; 25.5% in assay [11]; 4.12% (active) in assay [12]. Besides, the growth was -0.571% (active) in [13]; 3.47% (active) in [14]; -28.6% (active) in assay [15]; 45.5% in [16]; 81% in assay [17]; -65.6% (active) in [18]. The growth in assay [19] was 3.98% (active); in assay [20], 19.3%.
As for `O=C(N/N=C/c1c(Cl)cccc1Cl)c1cccnc1Nc1cccc(C(F)(F)F)c1`, the growth is 44.3% in [1]; 18.4% in assay [2]; 35% in [3]; 40.2% in assay [4]; 15% in assay [5]; 14.7% in assay [6]. The growth in [7] was 1.47% (active); in assay [8] it was 51%; in [9] it was 42.6%; in assay [10], 15.1%; in assay [11] it was 49.3%; in [12], 73.9%. In addition, the growth in [13] is 54.3%; in [14] it was 55.9%; in assay [15] it was 68.1%; in [16], 39.3%; in assay [17], 28.8%; in [18] it was 34.1%. Also, the growth in assay [19] was 56%; in assay [20], 37.3%.
For `CCN1C(=O)N(CC)C2C1NN=c1s/c(=C\c3ccccc3F)c(=O)n12` (stereo not given), the growth is 31.9% in [1]; 48.5% in assay [2]; 42.6% in assay [3]; 35.1% in assay [4]; 2.31% (active) in [5]; 40.3% in [6]. Moreover, the growth is -8.42% (active) in [7]; 7.92% (active) in assay [8]; 20.6% in [9]; -9.98% (active) in [10]; 2.54% (active) in assay [11]; 8.14% (active) in assay [12]. The growth in assay [13] is 52.6%; in assay [14] it was 15.2%; in [15] it was 52%; in [16] it was 44.6%; in [17], 12.4%; in assay [18], -18.1% (active). For the same compound, the growth in assay [19] is 53.1%; in assay [20] it was 2.5% (active).
